# Test results as given in PubChem BioAssay.
# Values joined by “and” are separate entries in the source; they are usually repeats but may differ in a detail not shown here. Equal values may be shown once. Active and inactive are the calls of the source.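 The calls were made as follows, unless noted: active = compounds whose cell count with miR-34 switched on is under 0.7 times the count with it off; inactive = the rest.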
# Columns and labels:
# [1] = hESC survival regulators, cell-based (AID 493140; call rule not given here;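 also: cells exposed to compounds for four days before counting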); conditions: human embryonic stem cell survival screen; stronger effect = higher value
# [2] = sensitizers of A549 cells to miR-34 induction, primary screen, imaging, A549 dox-inducible miR-34, nuclei and caspase counts (AID 1347080); conditions: A549 miR-34 inducible, Hoechst nuclei count, 48 h
# [3] = liver-stage malaria parasite growth inhibition, primary screen, cell-based, HepG2, luciferase luminescence, HepG2 viability (AID 624349; in the data active = parasite load remaining mostly below about 12%, no sharp cut-off; inactive = mostly above about 10%;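 also: 100% = mean of DMSO negative control wells on the same plate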); conditions: P. berghei liver stage in HepG2, luciferase luminescence, concentration not given here; parasite load remaining: stronger effect = lower value; viability: measured here: HepG2 viability without parasites
# [4] = kinase inhibitors against Plasmodium liver-stage infection, cell-based, known kinase inhibitor set, luminescence, hepatoma host viability (AID 624392; call rule not given here;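 also: infected cells incubated roughly two days before readout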); conditions: Plasmodium liver stage in hepatoma cells, luciferase luminescence, concentration not given here; liver cell % of control: measured here: host liver cell viability; parasite % of control: stronger effect = lower value
# [5] = inhibitors of Cryptococcus chitosan production, flow cytometry, Cibacron Brilliant Red staining (AID 1347148; call rule not given here;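 also: compound exposure lasted three days at 37 degrees C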); conditions: Cryptococcus neoformans chitosan, stronger effect = lower value; at 10 µM unless noted
# [6] = stronger effect = lower value, cell number ratio, induced over uninduced
# [7] = measured here: relative caspase fold change +Dox/-Dox
# [8] = measured here: total cells with miR-34 induction, stronger effect = lower value
# [9] = measured here: total cells without miR-34 induction
Structure (SMILES),survival [1],"fold change [2, 6]","fold change [2, 7]","cell count [2, 8]","cell count [2, 9]",parasite load remaining [3],viability [3],liver cell % of control [4] [%],parasite % of control [4],fold fluorescence [5]
C=C1CC[C@H](O)C/C1=C/C=C1\CCC[C@]2(C)[C@@H]([C@H](C)CC[C@@H](O)C(C)(C)O)CC[C@@H]12,80.4 (inactive),1.03 (inactive),1.15,5660,5500,–,–,–,–,–
C[C@@H]1C(=O)O[C@H]2CC34[C@H]5C[C@@H](C(C)(C)C)[C@]36[C@@H](OC(=O)[C@@H]6O)O[C@@]4(C(=O)O5)[C@]21O (stereo partly drawn),–,0.905 (inactive),1.08,9000,9940,93.7% (inactive),99.1%,–,–,–
CCCCCC(O)/C=C/C=O (stereo not drawn),101 (inactive),0.954 (inactive),1.27,5280,5530,–,–,–,–,–
COC(C)(C)CCCC(C)C/C=C/C(C)=C/C(=O)O (stereo not drawn),91.1 (inactive),0.916 (inactive),0.969,5680,6210,–,–,–,–,–
COc1ccc(CC(C)(N)C(=O)O)cc1OC (stereo not drawn),17 (inactive),0.962 (inactive),0.938,9190,9550,64.7% (inactive),74.8%,–,–,–
CC[N+]1(C)[C@@H]2CC[C@H]1CC(OC(=O)[C@H]1CCC(C(=O)OC3C[C@H]4CC[C@@H](C3)[N+]4(C)CC)(c3ccccc3)c3ccccc31)C2 (stereo partly drawn),–,0.889 (inactive),1.08,9010,10100,96.6% (inactive),101%,–,–,–
C[C@H]1c2cccc(O)c2C(O)=C2C(=O)C3(O)C(O)=C(C(N)=O)C(=O)[C@@H](N(C)C)[C@@H]3[C@@H](O)[C@@H]21 (stereo partly drawn),3.25 (inactive),0.641 (active),1.76,4060,6330,62.9% (inactive),97.2%,–,–,–
C[C@H]1[C@H](C)CC[C@]2(C(=O)O[C@@H]3O[C@H](COC4O[C@H](CO)[C@@H](OC5O[C@@H](C)[C@H](O)[C@@H](O)[C@H]5O)[C@H](O)[C@H]4O)[C@@H](O)[C@H](O)[C@H]3O)CC[C@]3(C)C(=CC[C@@H]4[C@@]5(C)C[C@@H](O)[C@H](O)[C@@](C)(CO)C5CC[C@]43C)[C@H]12 (stereo partly drawn),–,0.957 (inactive),0.577,8940,9340,109% (inactive),74.2%,–,–,–
CCCCC[C@H](O)/C=C/[C@H]1OC(O)C[C@H](O)[C@@H]1C/C=C\CCCC(=O)O (stereo partly drawn),96.2 (inactive),0.852 (inactive),1.59,5370,6300,–,–,–,–,–
COc1ccc2c3c([nH]c2c1)[C@H]1C[C@H]2[C@H](C[C@@H](O)[C@H](OC)[C@H]2C(=O)O)CN1CC3,7.42 (inactive),0.96 (inactive),0.581,9000,9370,113% (inactive),75.4%,–,–,–
CC(C)=CCC/C(C)=C/CC1=C(C)C(=O)c2ccccc2C1=O,–,0.983 (inactive),0.847,6780,6900,76.4% (inactive),75.8%,–,–,–
CCCCC/C=C\C[C@@H](O)/C=C/C=C/C=C\[C@@H](O)CCCC(=O)O,102 (inactive),0.993 (inactive),1.34,6200,6240,–,–,–,–,–
S=C(NC1CCCCC1)N1CCC(C2C=NC=N2)CC1 (stereo not drawn),6.25 (inactive),0.857 (inactive),1.52,8240,9620,49.2% (inactive),96.4%,–,–,–
CCCCC[C@H](O)/C=C/[C@@H]1[C@H](C/C=C\CCCC(=O)O)[C@@H](O)C[C@H]1O,105 (inactive),0.908 (inactive) and 0.973 (inactive),1.37 and 1.68,6000 and 5340,6610 and 5490,–,–,–,–,–
CCC(=O)OC1(C(=O)CCl)[C@@H](C)C[C@H]2[C@@H]3CCC4=CC(=O)C=C[C@]4(C)[C@@]3(F)[C@@H](O)C[C@@]21C (stereo partly drawn),2.5 (inactive),0.789 (inactive),1.5,5850,7420,141% (inactive),94.7%,–,–,–
CN(C)c1ccc(O)c2c1CC1CC3[C@@H](N(C)C)C(=O)C(C(N)=O)=C(O)[C@]3(O)C(=O)C1=C2O (stereo partly drawn),–,0.679 (active),1.3,3880,5720,53.7% (inactive),42.6%,–,–,–
CC12CCC3c4ccc(OC(=O)c5ccccc5)cc4CCC3C1CCC2O (stereo not drawn),–,0.833 (inactive),2.66,9690,11600,35.5% (inactive),95.7%,–,–,–
CN1CC[C@]23c4ccccc4N[C@H]1[C@]21CCN(C)[C@H]3Nc2ccccc21,–,0.926 (inactive),1.16,9800,10600,122% (inactive),96.8%,–,–,–
CCOC(=O)[C@H](CCc1ccccc1)N[C@@H](C)C(=O)N1C(C(=O)O)C[C@@H]2CCC[C@@H]21 (stereo partly drawn),13.5 (inactive),0.971 (inactive),0.659,9850,10100,66.3% (inactive),72.7%,–,–,–

Structure (SMILES),survival [1],"fold change [2, 6]","fold change [2, 7]","cell count [2, 8]","cell count [2, 9]",parasite load remaining [3],viability [3],liver cell % of control [4] [%],parasite % of control [4],fold fluorescence [5]
CCCCC(C)(O)C/C=C/[C@H]1[C@H](O)CC(=O)[C@@H]1CCCCCCC(=O)O (stereo partly drawn),92.9 (inactive),0.933 (inactive) and 0.881 (inactive),1.28 and 1.98,6180 and 5400,6620 and 6130,–,–,–,–,–
CC/C=C\C/C=C\C/C=C\C/C=C\C/C=C\CCCC(=O)OCC,–,1.01 (inactive),1.98,11500,11400,31% (inactive),94%,–,–,–
CCCCCCCCCCCCCCCCCCOC[C@H](COP(=O)([O-])OCC[N+](C)(C)C)OC(C)=O,83.4 (inactive),0.968 (inactive) and 1 (inactive),1.1 and 0.859,5740 and 5730,5930 and 5720,–,–,–,–,–
CC1(C)S[C@@H]2[C@H](NC(=O)[C@H](N)c3ccccc3)C(=O)N2[C@H]1C(=O)OC1OC(=O)c2ccccc21 (stereo partly drawn),7.92 (inactive),0.95 (inactive),0.554,8670,9130,114% (inactive),77.4%,–,–,–
CCCCCCCCCCCCCCC[C@@H](O)[C@H](CO)NC(=O)CCCCCCC,84.9 (inactive),0.925 (inactive),1.41,5910,6390,–,–,–,–,–
CC(C)[N+]1(C)[C@@H]2CC[C@@H]1CC(OC(=O)C(CO)c1ccccc1)C2 (stereo partly drawn),–,0.845 (inactive),1.32,9220,10900,92% (inactive),107%,–,–,–
CC(C)(C)NCC(O)COc1cccc2c1CC(O)C(O)C2 (stereo not drawn),–,0.89 (inactive),1.39,8980,10100,84.5% (inactive),104%,–,–,–
Oc1cc(O)c2c(c1)OC(c1ccc(O)c(O)c1)C(O)C2 (stereo not drawn),–,0.908 (inactive),1.18,9500,10500,64.2% (inactive),97%,–,–,–
CC[C@H]1OC(=O)[C@H](C)[C@@H](OC2C[C@@](C)(OC)[C@@H](O)[C@H](C)O2)[C@H](C)[C@@H](O[C@@H]2O[C@H](C)C[C@H](N(C)C)[C@H]2O)[C@](C)(O)C[C@@H](C)/C(=N\OCOCCOC)[C@H](C)[C@@H](O)[C@]1(C)O (stereo partly drawn),–,0.893 (inactive),1,9320,10400,75.3% (inactive),93.9%,–,–,–
C=Cc1c(C)c2cc3nc(cc4[nH]c(cc5nc(cc1[nH]2)C(C)=C5CCC(=O)O)c(CCC(=O)O)c4C)[C@@]1(C)C3=CC=C(C(=O)OC)C1C(=O)OC (stereo partly drawn),–,0.97 (inactive),1.04,9050,9330,82.4% (inactive),67.8%,–,–,–
Nc1ncnc2c1c(I)cn2[C@@H]1O[C@H](CO)[C@H](O)C1O (stereo partly drawn),–,1.01 (inactive),0.838,1250,1240,129% (inactive),64.4%,–,–,–
c1ccc(-c2[nH]ncc2-c2ccnc3ccccc23)nc1,–,0.893 (inactive),0.903,4970,5570,38% (inactive),62.8%,101,63.9% (inactive),–
CCC(NC(C)C)C(O)c1ccc(O)c2[nH]c(=O)ccc12 (stereo not drawn),–,0.908 (inactive),1.47,11700,12900,40.1% (inactive),98.2%,–,–,–
CCCCC[C@H](O)CCCC(=O)O,–,–,–,–,–,–,–,–,–,4.65 [at 265.6 µM] (inactive)
O=C(O)C1(O)C[C@H](O)C(O)[C@@H](O)C1 (stereo partly drawn),–,0.922 (inactive),0.931,8930,9680,88.4% (inactive),72.5%,–,–,–
CC(C)(C)n1nc(Cc2cccc3ccccc23)c2c(N)ncnc21,–,1.05 (inactive),1.15,5260,5010,40.9% (inactive),75%,–,–,–
OCCN1C[C@@H](O)[C@@H](O)C(O)C1CO (stereo partly drawn),–,0.903 (inactive),5.56,12600,14000,147% (inactive) and 57.2% (inactive),86.4% and 111%,–,–,–
CC(C)CC(=O)N[C@H](C(=O)NC(C(=O)NC(CC(C)C)[C@@H](O)CC(=O)N[C@@H](C)C(=O)N[C@@H](CC(C)C)[C@@H](O)CC(=O)O)C(C)C)C(C)C (stereo partly drawn),–,0.937 (inactive),3.28,12400,13300,20.9% (inactive),180%,–,–,–
CC[C@H](C)[C@H](N)C(=O)N[C@@H](CC(N)=O)C(=O)N[C@@H](CC(C)C)C(=O)N[C@@H](CCCCN)C(=O)N[C@@H](C)C(=O)N[C@@H](CC(C)C)C(=O)N[C@@H](C)C(=O)N[C@@H](C)C(=O)N[C@@H](CC(C)C)C(=O)N[C@@H](C)C(=O)N[C@@H](CCCCN)C(=O)N[C@@H](CCCCN)C(=O)N[C@H](C(=O)N[C@@H](CC(C)C)C(N)=O)[C@@H](C)CC,–,–,–,–,–,–,–,–,–,3.8 [at 33.8 µM] (inactive)
